Results published in ChEMBL document CHEMBL1961873, “Compounds: GSK PKIS; Assays: Nanosyn kinase panel” (2012).

What was measured:
[1] = biological target: Rho-associated protein kinase 1 (Homo sapiens) (UniProt Q13464); details: at 1 µM;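 further: reported values are mean percent inhibition of ROCK1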
[2] = biological target: Rho-associated protein kinase 2 (Homo sapiens) (UniProt O75116); details: at 0.1 µM
[3] = biological target: Rho-associated protein kinase 2 (Homo sapiens) (UniProt O75116); details: at 1 µM
[4] = biological target: Ribosomal protein S6 kinase alpha-1 (Homo sapiens) (UniProt Q15418); details: at 0.1 µM
[5] = biological target: Ribosomal protein S6 kinase alpha-1 (Homo sapiens) (UniProt Q15418); details: at 1 µM
[6] = biological target: Ribosomal protein S6 kinase alpha-3 (Homo sapiens) (UniProt P51812); details: at 0.1 µM
Ribosomal protein S6 kinase alpha-3 (Homo sapiens), sequence (P51812 whole entry): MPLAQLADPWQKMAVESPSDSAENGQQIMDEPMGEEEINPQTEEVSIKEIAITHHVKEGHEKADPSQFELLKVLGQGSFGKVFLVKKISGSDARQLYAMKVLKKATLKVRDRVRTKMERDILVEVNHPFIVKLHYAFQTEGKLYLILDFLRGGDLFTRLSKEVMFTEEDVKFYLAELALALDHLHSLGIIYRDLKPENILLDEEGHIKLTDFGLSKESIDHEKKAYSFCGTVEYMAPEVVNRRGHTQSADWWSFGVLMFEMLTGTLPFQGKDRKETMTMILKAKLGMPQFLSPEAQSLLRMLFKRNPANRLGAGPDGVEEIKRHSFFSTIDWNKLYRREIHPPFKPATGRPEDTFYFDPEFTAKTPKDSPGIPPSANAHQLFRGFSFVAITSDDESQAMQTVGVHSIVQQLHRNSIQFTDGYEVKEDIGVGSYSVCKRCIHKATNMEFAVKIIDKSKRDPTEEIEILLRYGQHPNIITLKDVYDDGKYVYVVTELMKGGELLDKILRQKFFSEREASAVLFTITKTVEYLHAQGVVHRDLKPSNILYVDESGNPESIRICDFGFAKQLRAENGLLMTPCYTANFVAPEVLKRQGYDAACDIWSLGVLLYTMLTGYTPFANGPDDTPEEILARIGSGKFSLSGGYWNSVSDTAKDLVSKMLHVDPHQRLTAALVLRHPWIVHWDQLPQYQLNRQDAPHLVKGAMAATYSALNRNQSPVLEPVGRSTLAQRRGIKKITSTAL

[7] = biological target: Ribosomal protein S6 kinase alpha-3 (Homo sapiens) (UniProt P51812); details: at 1 µM
[8] = biological target: Ribosomal protein S6 kinase alpha-2 (Homo sapiens) (UniProt Q15349); details: at 0.1 µM
Ribosomal protein S6 kinase alpha-2 (Homo sapiens), sequence (Q15349 whole entry): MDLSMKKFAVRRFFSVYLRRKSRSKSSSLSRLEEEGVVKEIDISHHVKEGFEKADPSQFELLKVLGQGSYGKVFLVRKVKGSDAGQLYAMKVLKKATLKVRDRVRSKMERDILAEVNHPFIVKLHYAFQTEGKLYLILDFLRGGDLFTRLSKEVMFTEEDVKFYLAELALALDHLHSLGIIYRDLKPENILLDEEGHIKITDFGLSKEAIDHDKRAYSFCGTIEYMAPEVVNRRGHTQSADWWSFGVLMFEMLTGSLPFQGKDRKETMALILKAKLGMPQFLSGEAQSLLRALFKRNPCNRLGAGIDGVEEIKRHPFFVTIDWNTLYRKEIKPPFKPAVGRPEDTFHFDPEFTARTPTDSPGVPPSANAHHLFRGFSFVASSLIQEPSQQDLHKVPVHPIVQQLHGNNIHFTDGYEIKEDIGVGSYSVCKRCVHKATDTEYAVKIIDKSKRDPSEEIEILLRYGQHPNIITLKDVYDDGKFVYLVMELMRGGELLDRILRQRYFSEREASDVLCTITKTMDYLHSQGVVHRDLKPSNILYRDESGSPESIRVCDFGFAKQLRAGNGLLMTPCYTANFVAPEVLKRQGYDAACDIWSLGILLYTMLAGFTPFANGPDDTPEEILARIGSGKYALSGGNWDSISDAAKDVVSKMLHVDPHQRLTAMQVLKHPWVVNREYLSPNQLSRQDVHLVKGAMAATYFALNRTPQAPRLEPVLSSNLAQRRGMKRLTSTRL

[9] = biological target: Ribosomal protein S6 kinase alpha-2 (Homo sapiens) (UniProt Q15349); details: at 1 µM
[10] = biological target: Ribosomal protein S6 kinase alpha-6 (Homo sapiens) (UniProt Q9UK32); details: at 0.1 µM;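 further: reported value is the mean inhibition of RSK4, from the GSK PKIS kinase inhibitor screen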
Ribosomal protein S6 kinase alpha-6 (Homo sapiens), sequence (Q9UK32 whole entry): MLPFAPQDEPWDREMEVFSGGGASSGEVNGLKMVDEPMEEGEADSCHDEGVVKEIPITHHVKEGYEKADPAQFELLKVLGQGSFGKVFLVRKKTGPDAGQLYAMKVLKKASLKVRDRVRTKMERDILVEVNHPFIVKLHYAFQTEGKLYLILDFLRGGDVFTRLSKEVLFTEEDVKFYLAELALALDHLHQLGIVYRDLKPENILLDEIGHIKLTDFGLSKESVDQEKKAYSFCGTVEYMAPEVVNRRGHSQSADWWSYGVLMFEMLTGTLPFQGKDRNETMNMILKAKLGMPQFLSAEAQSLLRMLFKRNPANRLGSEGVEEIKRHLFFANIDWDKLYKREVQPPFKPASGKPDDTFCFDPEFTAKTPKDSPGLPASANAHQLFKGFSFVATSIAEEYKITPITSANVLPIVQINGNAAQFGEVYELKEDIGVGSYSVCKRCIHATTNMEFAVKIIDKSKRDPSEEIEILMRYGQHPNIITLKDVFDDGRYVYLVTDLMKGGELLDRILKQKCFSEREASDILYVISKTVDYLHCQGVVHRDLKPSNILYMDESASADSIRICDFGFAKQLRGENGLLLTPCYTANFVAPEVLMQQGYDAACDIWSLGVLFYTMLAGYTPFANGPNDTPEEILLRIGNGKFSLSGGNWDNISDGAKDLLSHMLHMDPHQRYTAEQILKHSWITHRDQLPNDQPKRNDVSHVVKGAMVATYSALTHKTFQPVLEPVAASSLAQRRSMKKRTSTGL

Rho-associated protein kinase 2 (Homo sapiens), sequence (O75116 whole entry, looked up): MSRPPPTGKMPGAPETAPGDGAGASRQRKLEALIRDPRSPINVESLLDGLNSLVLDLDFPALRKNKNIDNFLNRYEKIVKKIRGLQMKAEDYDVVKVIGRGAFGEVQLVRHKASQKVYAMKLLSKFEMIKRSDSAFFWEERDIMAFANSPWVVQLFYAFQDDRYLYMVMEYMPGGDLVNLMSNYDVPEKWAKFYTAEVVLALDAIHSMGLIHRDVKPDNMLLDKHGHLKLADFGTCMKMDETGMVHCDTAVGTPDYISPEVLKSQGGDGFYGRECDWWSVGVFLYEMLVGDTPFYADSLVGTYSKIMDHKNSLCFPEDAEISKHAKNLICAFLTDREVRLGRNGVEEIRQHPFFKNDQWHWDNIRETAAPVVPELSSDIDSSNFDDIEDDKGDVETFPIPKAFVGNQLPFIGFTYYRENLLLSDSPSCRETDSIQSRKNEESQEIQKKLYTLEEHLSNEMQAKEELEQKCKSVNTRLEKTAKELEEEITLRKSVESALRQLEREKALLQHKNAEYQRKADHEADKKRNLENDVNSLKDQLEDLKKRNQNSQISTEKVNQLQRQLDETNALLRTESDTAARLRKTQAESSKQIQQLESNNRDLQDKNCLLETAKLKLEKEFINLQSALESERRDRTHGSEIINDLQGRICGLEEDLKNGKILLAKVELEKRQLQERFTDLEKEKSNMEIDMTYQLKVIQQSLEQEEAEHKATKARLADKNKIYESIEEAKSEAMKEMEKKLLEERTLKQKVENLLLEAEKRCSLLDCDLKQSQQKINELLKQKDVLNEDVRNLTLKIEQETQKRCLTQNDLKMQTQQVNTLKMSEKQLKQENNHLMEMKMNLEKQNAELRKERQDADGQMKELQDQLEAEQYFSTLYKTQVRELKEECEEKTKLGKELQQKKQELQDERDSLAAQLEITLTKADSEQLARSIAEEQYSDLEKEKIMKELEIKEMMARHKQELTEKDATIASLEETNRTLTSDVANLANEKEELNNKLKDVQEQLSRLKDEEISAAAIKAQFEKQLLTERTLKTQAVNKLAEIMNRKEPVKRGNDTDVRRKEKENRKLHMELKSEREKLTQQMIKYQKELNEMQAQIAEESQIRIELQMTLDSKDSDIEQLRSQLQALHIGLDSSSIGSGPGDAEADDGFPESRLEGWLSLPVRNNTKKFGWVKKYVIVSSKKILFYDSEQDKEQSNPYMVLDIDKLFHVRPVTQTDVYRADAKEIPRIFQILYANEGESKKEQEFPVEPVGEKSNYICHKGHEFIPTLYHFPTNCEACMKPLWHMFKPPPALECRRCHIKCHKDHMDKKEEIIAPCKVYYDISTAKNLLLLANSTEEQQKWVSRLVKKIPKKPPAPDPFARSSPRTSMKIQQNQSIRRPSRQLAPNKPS
Rho-associated protein kinase 1 (Homo sapiens), sequence (Q13464 2-1354 limits assumed): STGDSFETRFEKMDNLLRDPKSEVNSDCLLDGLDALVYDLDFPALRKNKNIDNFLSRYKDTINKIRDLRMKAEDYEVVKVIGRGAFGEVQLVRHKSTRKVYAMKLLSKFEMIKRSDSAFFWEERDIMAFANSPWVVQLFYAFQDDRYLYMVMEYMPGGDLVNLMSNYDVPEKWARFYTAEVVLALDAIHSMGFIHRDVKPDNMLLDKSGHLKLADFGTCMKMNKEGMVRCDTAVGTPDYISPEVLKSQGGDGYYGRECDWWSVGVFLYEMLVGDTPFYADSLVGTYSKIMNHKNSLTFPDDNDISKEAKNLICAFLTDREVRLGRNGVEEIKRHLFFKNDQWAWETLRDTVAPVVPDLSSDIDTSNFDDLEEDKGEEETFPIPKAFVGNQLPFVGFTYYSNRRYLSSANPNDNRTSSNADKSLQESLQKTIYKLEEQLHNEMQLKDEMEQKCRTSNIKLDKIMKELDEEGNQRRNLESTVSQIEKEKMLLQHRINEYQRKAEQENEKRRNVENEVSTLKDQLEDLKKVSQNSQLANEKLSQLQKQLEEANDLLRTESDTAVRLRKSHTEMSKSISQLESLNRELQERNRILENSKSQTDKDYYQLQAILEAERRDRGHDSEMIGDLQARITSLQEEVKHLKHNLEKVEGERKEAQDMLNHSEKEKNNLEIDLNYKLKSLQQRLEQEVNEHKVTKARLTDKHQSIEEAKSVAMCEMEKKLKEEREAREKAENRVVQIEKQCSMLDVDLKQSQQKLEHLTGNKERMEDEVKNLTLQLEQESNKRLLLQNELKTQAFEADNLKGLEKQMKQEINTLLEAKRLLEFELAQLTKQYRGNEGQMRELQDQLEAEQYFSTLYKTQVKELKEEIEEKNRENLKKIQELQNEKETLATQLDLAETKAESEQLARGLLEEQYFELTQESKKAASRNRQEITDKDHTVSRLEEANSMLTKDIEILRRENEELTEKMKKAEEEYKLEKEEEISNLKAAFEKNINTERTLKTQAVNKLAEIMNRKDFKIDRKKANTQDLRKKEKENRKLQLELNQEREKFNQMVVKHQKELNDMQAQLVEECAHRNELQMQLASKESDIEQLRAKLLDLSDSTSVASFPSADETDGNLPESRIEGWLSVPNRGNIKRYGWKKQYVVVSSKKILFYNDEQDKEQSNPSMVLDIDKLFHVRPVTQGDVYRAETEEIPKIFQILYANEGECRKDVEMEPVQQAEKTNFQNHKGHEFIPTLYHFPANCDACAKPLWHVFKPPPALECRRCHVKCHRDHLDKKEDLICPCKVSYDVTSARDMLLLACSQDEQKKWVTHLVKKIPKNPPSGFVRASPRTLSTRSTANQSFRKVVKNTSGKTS

SMILES	inhibition [1]	inhibition [2]	inhibition [3]	inhibition [4]	inhibition [5]	inhibition [6]	inhibition [7]	inhibition [8]	inhibition [9]	inhibition [10]
Fc1ccc(Nc2nccc(-c3c(-c4ccc(C(F)(F)F)cc4)nn4ncccc34)n2)cc1F	2.54%	1.24%	2.36%	0.24%	-0.46%	-0.49%	-1.74%	1.11%	2.41%	1.29%
NC(=O)c1ccc2c(-c3ccnc(NCCCO)n3)c(-c3ccc(F)cc3)nn2c1	1.92%	3.55%	5.31%	3.69%	1.7%	0.96%	1.23%	2.66%	3.1%	2.24%
CCOc1ccc2c(-c3ccnc(Nc4cc(OC)cc(C(F)(F)F)c4)n3)cnn2n1	-0.21%	0.14%	-0.36%	-0.43%	-1.47%	-0.09%	-1.49%	0.44%	0.33%	1.36%
CCCNc1cccc(-n2ncc3c(N/N=C/c4ccncc4)ncnc32)c1	13.7%	4.97%	28.1%	1.36%	4.72%	1.62%	4.75%	-0.01%	2.43%	0.53%
CNC(=O)c1sc(-n2cnc3cc(OC)c(OC)cc32)cc1OCc1ccccc1C(F)(F)F	0.26%	2.94%	1.36%	1.1%	2.58%	1.77%	3.02%	2.72%	2.3%	0.81%
CN1CCC(n2cnc(-c3ccc(F)cc3)c2-c2ccnc(NCCO)n2)CC1	4.39%	3.23%	8.52%	1.81%	6.04%	0.9%	3.09%	3.09%	4.29%	1.56%
NS(=O)(=O)c1cccc(N/C=C2\C(=O)Nc3ccccc32)c1	3.96%	2.91%	5.46%	3.72%	17.6%	2.42%	15.2%	5.57%	26.2%	4.77%
CCN1CCC(C(=O)Nc2n[nH]c3nnc(-c4cccc(F)c4F)cc23)CC1	-0.9%	0.68%	-0.77%	0.15%	0.28%	1.06%	2.16%	-0.71%	1.38%	0.8%
COc1cc(N2CCN(C(C)C)CC2)ccc1Nc1nc(Nc2cccc(F)c2C(=O)O)c2cc[nH]c2n1	2.22%	2.05%	5.77%	4.06%	16%	2.18%	11.6%	0.99%	5.21%	2.17%
Cc1cc(O)cc(C)c1/C=C/c1cncc(C(N)=O)c1	3.29%	3.18%	2.02%	0.33%	-0.09%	1.07%	-0.35%	1.1%	1.48%	0.72%
COc1ccc(-c2nn3ncccc3c2-c2ccnc(Nc3ccc(F)c(F)c3)n2)cc1	1.15%	3.85%	6.06%	4.22%	7.89%	4.49%	7.14%	2.96%	2.69%	1.78%
COC(=O)Nc1nc2cc(Oc3ccc(NC(=O)Nc4ccccc4)cc3)ccc2[nH]1	6.47%	8.68%	17.2%	1.66%	4.06%	2.3%	3.56%	1.67%	1.89%	1.27%
COc1cc(Nc2ncc(-c3ccccc3)o2)cc(OC)c1	2.6%	3.77%	-3.98%	1.54%	1.99%	1.01%	2.61%	1.71%	3.57%	0.85%
CS(=O)(=O)CCNCc1ccc(-c2ccc3ncnc(Nc4ccc(OCc5ccccc5)cc4)c3c2)o1	1.69%	2.02%	2.23%	2.15%	3.81%	2.27%	2.78%	3.11%	4.28%	2.96%
CS(=O)(=O)Nc1ccc(-c2cc(-c3ccccc3)cc(C(N)=O)c2N)cc1	1.71%	0.41%	1.85%	-1.14%	0.41%	-0.7%	0.45%	-1.55%	0.47%	-1.16%
NS(=O)(=O)c1ccc(N/N=C2\C(=O)Nc3cccc(CCc4ccncc4)c32)cc1	1.51%	0.96%	1.68%	2.2%	1.84%	2.02%	2.03%	2.79%	7.37%	3.11%
